Values joined by “and” are separate entries in the source; they are usually repeats but may differ in a detail not shown here. Identical values can stand only once. Inconclusive results are not listed. A call without a number means that no potency is given here. Values without a mark were called inactive. Active and inactive are the calls of the source. Calls follow the shape of the dose curve; as a rule, active = well fitted curve in the direction sought with a large enough effect in the repeat runs; inconclusive = weak or mixed curves; inactive = no such curve, though single readings can be large; an effect the other way counts as inactive or inconclusive.
Experiments:
[1] = target: Cytochrome P450 2D6 (Homo sapiens) (UniProt P10635); test: Cytochrome P450 Family 2 Subfamily D Member 6 (CYP2D6) small molecule antagonists: luciferase reporter qHTS assay (AID 1671196); also: nearly all actives have a fitted effect of over 50% in size; as to activity change, negative = inhibition: series mostly up to about 120 µM
Cytochrome P450 2D6 (Homo sapiens), sequence (P10635 whole entry, looked up): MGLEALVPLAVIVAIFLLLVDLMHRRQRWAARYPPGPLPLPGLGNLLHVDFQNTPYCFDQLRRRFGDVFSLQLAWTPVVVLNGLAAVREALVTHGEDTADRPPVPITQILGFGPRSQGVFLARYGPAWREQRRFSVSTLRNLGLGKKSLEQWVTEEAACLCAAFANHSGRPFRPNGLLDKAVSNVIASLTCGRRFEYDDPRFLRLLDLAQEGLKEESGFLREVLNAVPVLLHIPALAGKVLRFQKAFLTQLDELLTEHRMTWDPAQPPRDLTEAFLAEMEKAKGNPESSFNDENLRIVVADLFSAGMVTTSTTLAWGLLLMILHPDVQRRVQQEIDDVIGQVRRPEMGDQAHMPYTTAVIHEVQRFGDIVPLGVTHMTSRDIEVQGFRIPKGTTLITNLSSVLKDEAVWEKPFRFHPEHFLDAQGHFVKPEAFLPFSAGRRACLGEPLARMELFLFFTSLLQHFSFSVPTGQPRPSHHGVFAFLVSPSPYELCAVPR
Summary of the method: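 Enzyme and proluciferin substrate were first combined with test chemical for 10 min at room temperature. Adding NADPH regeneration solution started a 1 h reaction, stopped with luciferin detection reagent and read by luminescence 20 min later.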

[2] = target: Cytochrome P450 2C19 (Homo sapiens) (UniProt P33261); test: Cytochrome P450 Family 2 Subfamily C Member 19 (CYP2C19) small molecule antagonists: luciferase reporter qHTS assay (AID 1671197); also: nearly all actives have a fitted effect of over 65% in size; as to activity change, negative = inhibition: series mostly up to about 120 µM
Cytochrome P450 2C19 (Homo sapiens), sequence (P33261 whole entry, looked up): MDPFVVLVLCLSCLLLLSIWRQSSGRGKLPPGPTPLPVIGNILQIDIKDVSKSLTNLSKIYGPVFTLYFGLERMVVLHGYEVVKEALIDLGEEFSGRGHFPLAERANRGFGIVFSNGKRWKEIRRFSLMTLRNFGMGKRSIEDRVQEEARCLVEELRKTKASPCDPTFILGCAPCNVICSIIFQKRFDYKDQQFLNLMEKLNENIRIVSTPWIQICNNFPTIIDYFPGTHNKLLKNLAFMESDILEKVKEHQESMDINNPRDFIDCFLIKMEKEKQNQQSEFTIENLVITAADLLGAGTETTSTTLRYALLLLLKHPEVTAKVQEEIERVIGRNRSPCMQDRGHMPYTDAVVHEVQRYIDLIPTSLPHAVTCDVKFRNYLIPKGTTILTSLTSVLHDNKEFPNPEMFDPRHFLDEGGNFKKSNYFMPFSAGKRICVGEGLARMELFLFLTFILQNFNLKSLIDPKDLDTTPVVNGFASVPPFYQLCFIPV
Summary of the method: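 CYP2C19 P450-Glo, 1536-well qHTS. Cpd + enzyme/proluciferin substrate 10 min RT; + NADPH regen, 37C 1 h; stop with luciferin detection reagent, 20 min RT, luminescence (RLU). Pos ctrl ketoconazole.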

[3] = target: Cytochrome P450 1A2 (Homo sapiens) (UniProt P05177); test: Cytochrome P450 Family 1 Subfamily A Member 2 (CYP1A2) small molecule antagonists: luciferase reporter qHTS assay (AID 1671199); also: nearly all actives have a fitted effect of over 50% in size; as to activity change, negative = inhibition: series mostly up to about 120 µM
Cytochrome P450 1A2 (Homo sapiens), sequence (P05177 whole entry, looked up): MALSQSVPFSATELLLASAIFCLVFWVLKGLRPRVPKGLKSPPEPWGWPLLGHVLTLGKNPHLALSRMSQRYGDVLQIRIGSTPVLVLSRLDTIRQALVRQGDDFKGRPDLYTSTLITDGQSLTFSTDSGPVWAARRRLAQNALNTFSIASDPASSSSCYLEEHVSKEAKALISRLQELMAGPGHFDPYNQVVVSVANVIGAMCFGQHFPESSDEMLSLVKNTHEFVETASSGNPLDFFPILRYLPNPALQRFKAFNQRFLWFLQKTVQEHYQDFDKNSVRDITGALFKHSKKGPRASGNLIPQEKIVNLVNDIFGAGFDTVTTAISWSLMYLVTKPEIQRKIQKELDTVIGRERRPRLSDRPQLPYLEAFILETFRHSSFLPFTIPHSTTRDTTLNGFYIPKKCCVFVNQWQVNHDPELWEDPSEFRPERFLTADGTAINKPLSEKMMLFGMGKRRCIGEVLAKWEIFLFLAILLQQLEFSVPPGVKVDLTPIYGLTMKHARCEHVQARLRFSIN
Summary of the method: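 Compounds were incubated with CYP1A2 and a luminogenic proluciferin substrate for 10 min at room temperature before the reaction was started with NADPH regeneration solution. After 1 h, detection reagent was added and light output, proportional to CYP activity, was recorded.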

[4] = target: Voltage-gated inwardly rectifying potassium channel KCNH2 (Homo sapiens) (UniProt Q12809); test: Human Ether-a-go-go-Related Gene (hERG) channel small molecule antagonists: fluorescence cell-based qHTS assay (AID 1671200); also: nearly all actives have a fitted effect of over 50% in size;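 as to activity change, negative = inhibition: hERG-expressing U2OS cells given a thallium stimulus after FluxOR II dye loading; series mostly up to about 77 µM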
Voltage-gated inwardly rectifying potassium channel KCNH2 (Homo sapiens), sequence (Q12809 whole entry, looked up): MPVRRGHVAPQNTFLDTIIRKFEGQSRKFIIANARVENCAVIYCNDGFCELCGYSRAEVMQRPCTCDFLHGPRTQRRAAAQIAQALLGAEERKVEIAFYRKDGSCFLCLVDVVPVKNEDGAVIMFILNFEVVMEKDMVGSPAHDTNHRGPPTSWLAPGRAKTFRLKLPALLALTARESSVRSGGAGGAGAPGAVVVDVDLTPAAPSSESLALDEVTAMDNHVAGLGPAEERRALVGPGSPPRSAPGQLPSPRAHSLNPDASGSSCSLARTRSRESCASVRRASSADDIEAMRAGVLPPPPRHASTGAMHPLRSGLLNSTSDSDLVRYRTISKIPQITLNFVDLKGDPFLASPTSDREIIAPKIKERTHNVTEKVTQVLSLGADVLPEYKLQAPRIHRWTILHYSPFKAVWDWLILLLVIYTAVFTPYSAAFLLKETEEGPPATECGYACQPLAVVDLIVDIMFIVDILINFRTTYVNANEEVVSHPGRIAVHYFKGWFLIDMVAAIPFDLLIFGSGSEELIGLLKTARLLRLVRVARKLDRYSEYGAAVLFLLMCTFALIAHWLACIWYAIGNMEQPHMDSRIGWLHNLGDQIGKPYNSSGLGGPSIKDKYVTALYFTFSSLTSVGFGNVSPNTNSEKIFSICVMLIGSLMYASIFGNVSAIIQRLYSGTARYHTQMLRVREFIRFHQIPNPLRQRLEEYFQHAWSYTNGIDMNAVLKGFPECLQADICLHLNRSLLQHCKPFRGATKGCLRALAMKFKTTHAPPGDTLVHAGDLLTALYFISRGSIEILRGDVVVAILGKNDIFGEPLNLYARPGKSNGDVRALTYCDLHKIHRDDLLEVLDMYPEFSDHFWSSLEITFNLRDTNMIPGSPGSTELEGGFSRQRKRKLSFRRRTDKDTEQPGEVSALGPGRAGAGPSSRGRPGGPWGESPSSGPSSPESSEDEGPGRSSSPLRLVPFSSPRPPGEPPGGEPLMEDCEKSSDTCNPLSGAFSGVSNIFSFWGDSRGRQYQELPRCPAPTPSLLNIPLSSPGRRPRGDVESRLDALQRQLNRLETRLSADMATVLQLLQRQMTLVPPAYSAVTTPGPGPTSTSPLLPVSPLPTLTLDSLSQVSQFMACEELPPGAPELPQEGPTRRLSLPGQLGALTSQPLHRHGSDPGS
Summary of the method: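 Channel function was assessed by thallium flux. Cells seeded the previous day and kept at 37 C took up FluxOR II dye over 1 h in the dark at room temperature, then sat another 10 min before stimulation.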

[5] = target: Cytochrome P450 3A4 (Homo sapiens) (UniProt P08684); test: Cytochrome P450 Family 3 Subfamily A Member 4 (CYP3A4) small molecule antagonists: luciferase reporter qHTS assay (AID 1671201); also: nearly all actives have a fitted effect of over 50% in size; as to activity change, negative = inhibition: series mostly up to about 120 µM
Cytochrome P450 3A4 (Homo sapiens), sequence (P08684 whole entry, looked up): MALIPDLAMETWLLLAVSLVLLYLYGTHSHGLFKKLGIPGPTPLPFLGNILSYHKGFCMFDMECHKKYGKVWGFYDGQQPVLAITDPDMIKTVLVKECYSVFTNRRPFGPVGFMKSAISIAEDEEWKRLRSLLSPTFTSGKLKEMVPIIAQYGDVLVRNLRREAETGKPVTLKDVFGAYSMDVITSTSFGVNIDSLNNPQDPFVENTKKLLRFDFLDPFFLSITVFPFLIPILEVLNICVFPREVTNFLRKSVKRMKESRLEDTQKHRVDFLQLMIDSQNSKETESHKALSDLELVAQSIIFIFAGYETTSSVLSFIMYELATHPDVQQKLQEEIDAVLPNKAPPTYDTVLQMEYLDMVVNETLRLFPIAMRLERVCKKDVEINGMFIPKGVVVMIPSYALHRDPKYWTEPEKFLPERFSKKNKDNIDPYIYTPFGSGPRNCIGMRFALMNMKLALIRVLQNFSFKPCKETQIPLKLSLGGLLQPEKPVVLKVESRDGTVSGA
Summary of the method: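 Compounds in DMSO were pin-transferred onto CYP3A4 enzyme-substrate mix and held 10 min at room temperature. NADPH regenerating solution started the reaction for 1 h; luciferin detection reagent stopped it, and luminescence was read after 20 min.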

[6] = target: Cytochrome P450 2C9 (Homo sapiens) (UniProt P11712); test: Cytochrome P450 Family 2 Subfamily C Member 9 (CYP2C9) small molecule antagonists: luciferase reporter qHTS assay (AID 1671198); also: nearly all actives have a fitted effect of over 50% in size; as to activity change, negative = inhibition: series mostly up to about 120 µM
Cytochrome P450 2C9 (Homo sapiens), sequence (P11712 whole entry, looked up): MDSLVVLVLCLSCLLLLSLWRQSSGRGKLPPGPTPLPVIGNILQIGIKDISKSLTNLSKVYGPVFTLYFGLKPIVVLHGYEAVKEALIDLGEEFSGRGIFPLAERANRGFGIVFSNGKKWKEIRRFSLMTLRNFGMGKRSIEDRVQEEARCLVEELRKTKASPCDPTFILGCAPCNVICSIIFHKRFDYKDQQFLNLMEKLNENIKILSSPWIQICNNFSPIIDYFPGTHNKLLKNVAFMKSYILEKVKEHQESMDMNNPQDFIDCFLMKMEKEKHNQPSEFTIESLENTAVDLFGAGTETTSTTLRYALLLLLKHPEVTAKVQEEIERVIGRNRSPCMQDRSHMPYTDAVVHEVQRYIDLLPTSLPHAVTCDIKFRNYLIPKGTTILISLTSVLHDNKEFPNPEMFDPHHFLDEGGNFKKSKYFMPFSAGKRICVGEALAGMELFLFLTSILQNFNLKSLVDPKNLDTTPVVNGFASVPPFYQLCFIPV
Summary of the method: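 Enzyme-substrate mix preincubated with compound 10 min at room temperature; reaction started with NADPH regeneration solution, 1 h 37C. Luminescent luciferin product read after 20 min detection reagent.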
Potency is read from the fitted curve at half-maximal effect.

`COC(C)(C)CCCC(C)CC=O` (stereo unspecified) was tested, and the Potency [1] was “inactive”, the Potency [2] was “inactive” and the Potency [3] was “inactive”. The Potency [4] was “inactive” and the Potency [5] was “inactive”.

In the case of `CC(=O)Nc1ccc(S(N)(=O)=O)cc1`, the Potency [1] is reported as “inactive”, the Potency [6] is reported as “inactive” and the Potency [3] is reported as “inactive”. The Potency [4] was “inactive” and the Potency [5] was “inactive”.

For `CC(=O)OCC(=O)[C@@]1(O)CC[C@H]2[C@@H]3CCC4=CC(=O)CC[C@]4(C)[C@H]3C(=O)C[C@@]21C`, the Potency [1] was 2.45 µM (active), the Potency [2] was “inactive” and the Potency [3] was “inactive”. The Potency [4] was “inactive” and the Potency [5] was “inactive”.

In the case of `CC(C)CCCC(C)N` (stereo unspecified), the Potency [1] is reported as “inactive”, the Potency [6] is reported as “inactive” and the Potency [3] is reported as 21.9 µM (active). For the same compound, the Potency [4] was “inactive” and the Potency [5] was “inactive”.

In the case of `CCCCC/C=C\CCC=O`, the Potency [1] is reported as “inactive”, the Potency [2] is reported as 63.3 µM (active) and the Potency [4] is reported as “inactive”. The Potency [5] was “inactive”.

For `CCc1ccc(O)c(OC)c1`, the Potency [1] was “inactive”, the Potency [6] was “inactive” and the Potency [3] was 31.7 µM (active). The Potency [5] was “inactive”.

In the case of `Nc1ccc(S(=O)(=O)Nc2ccnn2-c2ccccc2)cc1`, the activity change, negative = inhibition [1] is reported as 0.38% [at 23.6 µM], the Potency [2] is reported as “inactive” and the Potency [3] is reported as “inactive”. The activity change, negative = inhibition [4] was 4.06% [at 15.8 µM].

With `C/C=C(\C)C#N` the Potency [1] was “inactive”, the Potency [2] was 78.4 µM (active) and the Potency [4] was “inactive”. The Potency [5] was “inactive”.

With `CN(C(=O)c1c(O)c2ccccc2n(C)c1=O)c1ccccc1` the Potency [1] was “inactive”, the Potency [2] was “inactive” and the Potency [3] was “inactive”. The Potency [4] was “inactive” and the Potency [5] was “inactive”.

`CC(=O)c1ccccc1O` was tested, and the Potency [1] was “inactive”, the Potency [2] was “inactive” and the Potency [3] was “inactive”. The Potency [5] was “inactive”.

`Nc1c[n+](N2CCOCC2)no1` was tested, and the Potency [1] was “inactive”, the Potency [2] was “inactive” and the Potency [3] was “inactive”. For the same compound, the Potency [4] was “inactive” and the Potency [5] was “inactive”.

`N#Cc1ccc(C2CCCc3cncn32)cc1` (stereo unspecified) was tested, and the Potency [1] was 12.7 µM (active), the Potency [2] was 12.7 µM (active) and the Potency [3] was “inactive”. The Potency [4] was “inactive”.

In the case of `Cc1cc(O)cc2c1O[C@](C)(CCC[C@H](C)CCC[C@H](C)CCCC(C)C)CC2`, the Potency [1] is reported as “inactive”, the Potency [2] is reported as “inactive” and the Potency [4] is reported as “inactive”. For the same compound, the Potency [5] was “inactive”.

`COc1ccc2c(c1)c(CC(=O)OCC(=O)O)c(C)n2C(=O)c1ccc(Cl)cc1` was tested, and the Potency [1] was “inactive”, the Potency [2] was “inactive” and the Potency [3] was “inactive”. The Potency [4] was “inactive” and the Potency [5] was “inactive”.

For `Cc1ccc(=O)n(-c2ccccc2)c1`, the Potency [1] was “inactive”, the Potency [6] was “inactive” and the Potency [3] was “inactive”. For the same compound, the Potency [4] was “inactive” and the Potency [5] was “inactive”.

`Cc1cccn2c(=O)c(-c3nnn[nH]3)cnc12` was tested, and the Potency [2] was “inactive”, the activity change, negative = inhibition [6] was -1.3% [at 23.6 µM] and the activity change, negative = inhibition [4] was 0.271% [at 15.8 µM]. The activity change, negative = inhibition [5] was 2.55% [at 23.6 µM].

In the case of `CCCCCCCCS(=O)(=O)Cl`, the Potency [2] is reported as “inactive”, the Potency [6] is reported as 32 µM (active) and the Potency [3] is reported as “inactive”. The Potency [4] was “inactive” and the Potency [5] was “inactive”.

`CC(=O)OC/C=C(\C)CC/C=C(\C)CCC=C(C)C` was tested, and the Potency [2] was 20 µM (active) and 71 µM (active), the Potency [6] was 35.6 µM (active) and the Potency [3] was “inactive”. The Potency [4] was “inactive” and the Potency [5] was 10 µM (active).

For `NS(=O)(=O)c1cc2c(cc1Cl)NC(C1CC3C=CC1C3)NS2(=O)=O` (stereo unspecified), the Potency [6] was 12.3 µM (active).

In the case of `Cc1c(O)cccc1O`, the Potency [1] is reported as “inactive”, the Potency [4] is reported as “inactive” and the Potency [5] is reported as 32.5 µM (active).

In the case of `CCCCC(CC)COC(=O)c1ccccc1O` (stereo unspecified), the Potency [2] is reported as “inactive”, the Potency [6] is reported as “inactive” and the Potency [3] is reported as “inactive”. The Potency [4] was “inactive” and the Potency [5] was “inactive”.

In the case of `CCOC(=O)c1c(C)n(C)c2ccc(O)cc12`, the Potency [2] is reported as 7.76 µM (active), the Potency [3] is reported as 0.512 µM (active) and the Potency [4] is reported as “inactive”.

With `COCCc1ccc(OCC(O)CNC(C)C)cc1` (stereo unspecified) the Potency [4] was “inactive”.

In the case of `CCOC(=O)CC(C)=O`, the Potency [4] is reported as “inactive”.

In the case of `CC/C=C\CCOC(C)=O`, the Potency [2] is reported as “inactive”, the Potency [6] is reported as “inactive” and the Potency [3] is reported as “inactive”. The Potency [4] was “inactive” and the Potency [5] was “inactive”.

With `CCN(Cc1ccncc1)C(=O)C(CO)c1ccccc1` (stereo unspecified) the Potency [4] was “inactive”.

For `CS(=O)(=O)O`, the Potency [2] was “inactive”, the Potency [6] was “inactive” and the Potency [3] was 31.9 µM (active). For the same compound, the Potency [4] was “inactive” and the Potency [5] was “inactive”.

For `CCN1CCC[C@H]1CNC(=O)c1c(O)c(Cl)cc(Cl)c1OC`, the Potency [2] was “inactive”, the Potency [6] was “inactive” and the Potency [4] was “inactive”. For the same compound, the Potency [5] was “inactive”.

`Brc1c(NC2=NCCN2)ccc2nccnc12` was tested, and the Potency [4] was “inactive”.

For `Cc1nc2c([nH]1)c(=O)n(C)c(=O)n2Cc1ccco1`, the Potency [2] was “inactive”, the Potency [6] was “inactive” and the Potency [4] was “inactive”. The Potency [5] was “inactive”.

For `O=C(CCCN1CCC(O)(c2cccc(C(F)(F)F)c2)CC1)c1ccc(F)cc1`, the Potency [2] was “inactive”, the Potency [6] was “inactive” and the Potency [3] was “inactive”. For the same compound, the Potency [5] was “inactive”.

With `CC(=O)Nc1c(I)cc(I)c(C(=O)O)c1I` the Potency [1] was 27.5 µM (active), the Potency [3] was 24.5 µM (active) and the Potency [4] was “inactive”. For the same compound, the Potency [5] was “inactive”.

`Oc1ccc(C2CNCCc3c2cc(O)c(O)c3Cl)cc1` (stereo unspecified) was tested, and the Potency [3] was “inactive”, the Potency [4] was “inactive” and the Potency [5] was “inactive”.

With `C[N+](C)(C)CC(O)CC(=O)[O-]` (stereo unspecified) the Potency [2] was “inactive”, the Potency [6] was “inactive” and the Potency [3] was “inactive”. For the same compound, the Potency [5] was “inactive”.

`COc1ccc(CCN(C)CCCC(C#N)(c2cc(OC)c(OC)c(OC)c2)C(C)C)cc1OC` (stereo unspecified) was tested, and the Potency [2] was “inactive”, the Potency [3] was “inactive” and the Potency [4] was 7.56 µM (active).

`Cn1c(N)c(N=O)c(=O)n(C)c1=O` was tested, and the Potency [2] was 58.2 µM (active), the Potency [6] was “inactive” and the Potency [3] was “inactive”. For the same compound, the Potency [4] was “inactive” and the Potency [5] was “inactive”.

In the case of `O=Cc1cccc([N+](=O)[O-])c1`, the Potency [2] is reported as “inactive”, the Potency [6] is reported as “inactive” and the Potency [3] is reported as 39.7 µM (active). The Potency [5] was “inactive”.

`c1ccc(CC2=NCCN2)cc1` was tested, and the Potency [6] was “inactive”, the Potency [3] was “inactive” and the Potency [5] was “inactive”.

With `CCn1nc(C(=O)O)c(=O)c2cc3c(cc21)OCO3` the Potency [4] was “inactive”.

With `NCCc1cnc[nH]1` the Potency [4] was “inactive”.

In the case of `CCc1cccc2c(CCO)c[nH]c12`, the Potency [2] is reported as 17.4 µM (active), the Potency [3] is reported as 7.76 µM (active) and the Potency [4] is reported as “inactive”. The Potency [5] was “inactive”.

With `CCN(CC)CCOCCOC(=O)C1(c2ccccc2)CCCC1` the Potency [2] was “inactive”, the Potency [6] was “inactive” and the Potency [3] was “inactive”.

With `Nc1c2c(nc3ccccc13)CCCC2O` (stereo unspecified) the Potency [2] was “inactive”, the Potency [6] was “inactive” and the Potency [3] was 15.5 µM (active). The Potency [5] was “inactive”.

`CO/N=C(/C(=O)N[C@@H]1C(=O)N2C(C(=O)OCOC(=O)C(C)(C)C)=C(C)CS[C@H]12)c1csc(N)n1` was tested, and the Potency [6] was 11 µM (active) and the Potency [4] was “inactive”.

Source: PubChem BioAssay (Tox21)
